This is part of a sample that, as a whole, favours compounds with a hit. Of some 83,000 tested, about 20% had one in any assay.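 Negative percent growth values reflect cell death: -40 means 40% of the cells present at the start died, and -100 means all died.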 Active and inactive are the calls of the source. How the source made its calls: active means growth percent below 10; inactive means the rest.
Assays:
Test in all cases: NCI-60 one-dose screen, 48 h (100 = growth as untreated, 0 = no growth, -100 = all killed)
Conditions in all cases: 10 µM unless noted
DU-145 prostate = system: DU-145 prostate
K-562 leukemia = system: K-562 leukemia
MALME-3M melanoma = system: MALME-3M melanoma
MDA-MB-231 breast = system: MDA-MB-231 breast
RXF 393 renal = system: RXF 393 renal
SF-268 CNS = system: SF-268 CNS
SF-295 CNS = system: SF-295 CNS
SF-539 CNS = system: SF-539 CNS
UACC-257 melanoma = system: UACC-257 melanoma
HCT-15 colon = system: HCT-15 colon
HT29 colon = system: HT29 colon
SNB-75 CNS = system: SNB-75 CNS
SNB-19 CNS = system: SNB-19 CNS
U251 CNS = system: U251 CNS
PC-3 prostate = system: PC-3 prostate
SK-MEL-5 melanoma = system: SK-MEL-5 melanoma
UACC-62 melanoma = system: UACC-62 melanoma
LOX IMVI melanoma = system: LOX IMVI melanoma
SK-MEL-28 melanoma = system: SK-MEL-28 melanoma
M14 melanoma = system: M14 melanoma

Measured: growth

O=S(=O)(NCCCNc1nccc(-c2[nH]c(-c3ccccc3)nc2-c2ccc(Cl)c(O)c2)n1)c1cccc2ccccc12
active: MALME-3M melanoma 6.39% | RXF 393 renal -9.57%
inactive: DU-145 prostate 27.6% | K-562 leukemia 17% | MDA-MB-231 breast 45.9% | SF-268 CNS 46.8% | SF-295 CNS 12.9% | SF-539 CNS 44.8% | UACC-257 melanoma 27% | HCT-15 colon 16.3% | HT29 colon 38.6% | SNB-75 CNS 43.4% | SNB-19 CNS 37.8% | U251 CNS 14.7% | PC-3 prostate 26.2% | SK-MEL-5 melanoma 13.1% | UACC-62 melanoma 17.4% | LOX IMVI melanoma 19.8% | SK-MEL-28 melanoma 29.8%

CCNC(=O)Oc1ccc(/C(=C(/C)c2ccccc2)c2ccc(OCCN3CCCCCC3)cc2)cc1
inactive: DU-145 prostate 38.7% | SF-268 CNS 31.8% | SNB-19 CNS 12.7% | PC-3 prostate 13.1% | UACC-62 melanoma 16.5%
active: K-562 leukemia 2.41% | MALME-3M melanoma -70.8% | MDA-MB-231 breast 6.37% | RXF 393 renal -7.37% | SF-295 CNS -1.08% | SF-539 CNS -74.5% | UACC-257 melanoma -48.9% | M14 melanoma -80.3% | HCT-15 colon 3.38% | HT29 colon -14.2% | SNB-75 CNS -0.681% | SK-MEL-5 melanoma -94.7% | LOX IMVI melanoma -14.8% | SK-MEL-28 melanoma -41.8%

Oc1[nH]c2ccccc2c1Nn1c(N=N/C=c2/ccc3c(c2)C=NN=3)n[nH]c1=S
inactive: DU-145 prostate 99.1% | K-562 leukemia 101% | MALME-3M melanoma 109% | MDA-MB-231 breast 75.6% | RXF 393 renal 85.4% | SF-268 CNS 96.9% | SF-295 CNS 106% | SF-539 CNS 94% | UACC-257 melanoma 110% | M14 melanoma 106% | HCT-15 colon 115% | HT29 colon 19.4% | SNB-75 CNS 66.7% | SNB-19 CNS 98.9% | PC-3 prostate 97.4% | SK-MEL-5 melanoma 92% | UACC-62 melanoma 98.9% | LOX IMVI melanoma 97.6% | SK-MEL-28 melanoma 115%

CCCSc1nc(Nc2ccc(/C(C)=N\NC(N)=S)cc2)c(C#N)c(-c2ccccc2)n1
active: RXF 393 renal -4.63%
inactive: DU-145 prostate 66.3% | K-562 leukemia 56.5% | MALME-3M melanoma 97.9% | MDA-MB-231 breast 72.9% | SF-268 CNS 103% | SF-295 CNS 51.8% | SF-539 CNS 36.4% | UACC-257 melanoma 105% | M14 melanoma 99.6% | HCT-15 colon 66% | HT29 colon 60.3% | SNB-75 CNS 141% | SNB-19 CNS 83.1% | PC-3 prostate 79.9% | SK-MEL-5 melanoma 80.2% | UACC-62 melanoma 97.1% | LOX IMVI melanoma 46.1% | SK-MEL-28 melanoma 84.6%

Cc1ccc2c(c1)C(=O)/C(=C/c1cccc(F)c1)S2
inactive: DU-145 prostate 111% | K-562 leukemia 90.7% | MALME-3M melanoma 97.9% | MDA-MB-231 breast 99.8% | RXF 393 renal 96.6% | SF-268 CNS 101% | SF-295 CNS 105% | SF-539 CNS 100% | UACC-257 melanoma 103% | M14 melanoma 109% | HCT-15 colon 100% | HT29 colon 104% | SNB-75 CNS 106% | SNB-19 CNS 96.9% | U251 CNS 101% | PC-3 prostate 86.4% | UACC-62 melanoma 83.7% | LOX IMVI melanoma 114% | SK-MEL-28 melanoma 101%

C/C(=N\O)[C@H]1C[C@]23CC[C@]4(C)[C@H](CC[C@@H]5[C@@]6(C)CC/C(=N/O)C(C)(C)[C@@H]6CC[C@]54C)[C@H]2[C@H](C)C1(C)OC3
inactive: DU-145 prostate 94.4% | K-562 leukemia 101% | MALME-3M melanoma 106% | MDA-MB-231 breast 99% | RXF 393 renal 58.1% | SF-268 CNS 89.4% | SF-295 CNS 101% | SF-539 CNS 103% | UACC-257 melanoma 110% | M14 melanoma 105% | HCT-15 colon 105% | HT29 colon 113% | SNB-75 CNS 72% | SNB-19 CNS 97.7% | PC-3 prostate 94.8% | SK-MEL-5 melanoma 100% | UACC-62 melanoma 89.7% | LOX IMVI melanoma 98.2% | SK-MEL-28 melanoma 110%

CCN(CC)c1cn(-c2ccc(S(N)(=O)=O)cc2)nn1
inactive: DU-145 prostate 105% | K-562 leukemia 91.6% | MALME-3M melanoma 103% | MDA-MB-231 breast 102% | RXF 393 renal 114% | SF-268 CNS 101% | SF-295 CNS 101% | SF-539 CNS 99.6% | UACC-257 melanoma 99.7% | HCT-15 colon 105% | HT29 colon 97.9% | SNB-75 CNS 83% | SNB-19 CNS 102% | U251 CNS 100% | PC-3 prostate 101% | SK-MEL-5 melanoma 104% | UACC-62 melanoma 94.9% | LOX IMVI melanoma 106% | SK-MEL-28 melanoma 105%

COc1ccc(-c2cc(-c3ccc(Cl)cc3)c(C#N)c(=O)n2Cc2ccc(C(=O)O)cc2)cc1
inactive: DU-145 prostate 112% | K-562 leukemia 54.3% | MALME-3M melanoma 52.9% | MDA-MB-231 breast 95.6% | RXF 393 renal 72.1% | SF-268 CNS 67.8% | SF-295 CNS 68.3% | SF-539 CNS 69.1% | UACC-257 melanoma 83.8% | HCT-15 colon 79% | HT29 colon 117% | SNB-19 CNS 90.1% | U251 CNS 84.3% | PC-3 prostate 68.9% | SK-MEL-5 melanoma 87.2% | UACC-62 melanoma 18.4% | LOX IMVI melanoma 75.7% | SK-MEL-28 melanoma 60.7%
active: SNB-75 CNS 3.46%

O=S(=O)(Nc1cccc2ccccc12)c1ccc(-c2cnc(C3CC3)o2)cc1
inactive: DU-145 prostate 15.3% | MALME-3M melanoma 61.4% | MDA-MB-231 breast 27.6% | SF-268 CNS 55.5% | UACC-257 melanoma 69% | M14 melanoma 14.5% | HCT-15 colon 14.3% | HT29 colon 16.8% | SNB-19 CNS 38.8% | U251 CNS 23.8% | PC-3 prostate 16.5% | UACC-62 melanoma 37.2% | SK-MEL-28 melanoma 57.7%
active: K-562 leukemia 8.55% | RXF 393 renal 7.94% | SF-295 CNS 0.665% | SF-539 CNS 7.47% | SK-MEL-5 melanoma 7.66%

COc1ccc(NCc2cn(-c3ccc(C(=O)O)cc3)nc2-c2cc(C(F)(F)F)cc(C(F)(F)F)c2)cc1
inactive: DU-145 prostate 103% | K-562 leukemia 90.5% | MALME-3M melanoma 86.8% | MDA-MB-231 breast 101% | RXF 393 renal 111% | SF-268 CNS 99.2% | SF-295 CNS 102% | SF-539 CNS 86.5% | UACC-257 melanoma 105% | M14 melanoma 96.4% | HCT-15 colon 88.8% | HT29 colon 99.1% | SNB-75 CNS 91.9% | SNB-19 CNS 94.9% | PC-3 prostate 93% | SK-MEL-5 melanoma 98.8% | UACC-62 melanoma 97.3% | LOX IMVI melanoma 99.5% | SK-MEL-28 melanoma 107%

Nn1c(N/N=C/c2nc3ccccc3s2)n[nH]c1=S
inactive: DU-145 prostate 97.5% | K-562 leukemia 108% | MALME-3M melanoma 109% | MDA-MB-231 breast 88.2% | RXF 393 renal 83.9% | SF-268 CNS 93.2% | SF-295 CNS 105% | SF-539 CNS 103% | UACC-257 melanoma 109% | M14 melanoma 111% | HCT-15 colon 122% | HT29 colon 112% | SNB-75 CNS 51.5% | SNB-19 CNS 104% | PC-3 prostate 97.8% | SK-MEL-5 melanoma 100% | UACC-62 melanoma 92.1% | LOX IMVI melanoma 102% | SK-MEL-28 melanoma 114%

O=C(Nc1cccc(Cl)c1)Nc1nc2ccc([N+](=O)[O-])cc2o1
active: MALME-3M melanoma -4.16% | RXF 393 renal -3.23% | SF-268 CNS 7.72% | UACC-257 melanoma 1.92% | U251 CNS 6.13% | PC-3 prostate 5.64% | SK-MEL-5 melanoma -13% | UACC-62 melanoma 2.02%
inactive: DU-145 prostate 26.8% | K-562 leukemia 12.3% | MDA-MB-231 breast 25.8% | SF-295 CNS 24.5% | SF-539 CNS 11.4% | M14 melanoma 18.2% | HCT-15 colon 13.7% | HT29 colon 14.3% | SNB-19 CNS 19.7% | SK-MEL-28 melanoma 26%

Cc1nc2ncc(-c3ccc4ncnc(NCc5ccccc5)c4c3)cc2[nH]1
active: RXF 393 renal -18.1%
inactive: DU-145 prostate 27.4% | K-562 leukemia 84.2% | MALME-3M melanoma 63.4% | MDA-MB-231 breast 24.4% | SF-268 CNS 37.6% | SF-295 CNS 61.5% | SF-539 CNS 60.6% | UACC-257 melanoma 75.7% | M14 melanoma 81.4% | HCT-15 colon 103% | HT29 colon 82.8% | SNB-75 CNS 13% | SNB-19 CNS 67.7% | PC-3 prostate 40.8% | SK-MEL-5 melanoma 82.8% | UACC-62 melanoma 64.3% | SK-MEL-28 melanoma 63.1%

COc1cccc2cc(-c3cc4ccccc4[nH]3)/c(=N\NC(=O)c3ccc(Cl)cc3)oc12
inactive: DU-145 prostate 48.3% | K-562 leukemia 22.1% | MALME-3M melanoma 61.7% | MDA-MB-231 breast 41.3% | RXF 393 renal 45.9% | SF-268 CNS 32.9% | SF-295 CNS 43.2% | SF-539 CNS 33.1% | UACC-257 melanoma 17.4% | M14 melanoma 31.9% | HCT-15 colon 20.3% | HT29 colon 67% | SNB-19 CNS 47.4% | U251 CNS 34.6% | PC-3 prostate 35.3% | SK-MEL-5 melanoma 48.4% | UACC-62 melanoma 16.1% | SK-MEL-28 melanoma 42.6%

CCOC(=O)c1c(Nc2ccccc2)nn2c(-c3cccs3)ccnc12
inactive: DU-145 prostate 84.7% | K-562 leukemia 59% | MALME-3M melanoma 88.7% | MDA-MB-231 breast 81.3% | SF-268 CNS 91.4% | SF-295 CNS 84.1% | SF-539 CNS 84.1% | UACC-257 melanoma 108% | M14 melanoma 91.6% | HCT-15 colon 53.8% | HT29 colon 80.3% | SNB-75 CNS 88.8% | SNB-19 CNS 98.2% | PC-3 prostate 81% | SK-MEL-5 melanoma 70.9% | UACC-62 melanoma 84.6% | SK-MEL-28 melanoma 90.7%
active: RXF 393 renal -6.08%
